IL1B NFkB pot: enhancers of NFkB p65 translocation in HUVEC – imaging, IL-1B stimulus, high-content imaging, primary screen; activation, % at 2 µM; AID 819, 2007; 94,000 compounds, 0.3% hits; HUVEC IL-1B NFkB p65 nuclear translocation imaging;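 active means activation above 40%, about the mean plus 3 SD, also judged a hit on visual image review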;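 further: percent activation is computed from the nuclear over cytoplasmic p65 intensity ratio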
VCAM1 TNFa inh: inhibitors of TNFa-induced VCAM1 expression, primary screen, imaging, HUVEC, TNFa stimulus, immunofluorescence. HUVEC TNFa-induced VCAM-1 immunofluorescence, high-content imaging. inhibition, % at 2 µM. 95,000 compounds, 0.48% hits. AID 802, 2007;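 active means inhibition above the batch mean plus 3 SD, with images confirmed as a hit by eye, cut at about 37% in these data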;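 further: 0% = TNF-stimulated DMSO wells and 100% = unstimulated control wells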
HUVEC tox IL1B: cytotoxicity in IL-1B stimulated HUVEC, primary screen, cytotoxicity control for IL-1B NFkB translocation project, imaging, Hoechst nuclear count, IL-1B stimulus; HUVEC cell count loss; cell count reduction, % at 2 µM; 94,000 compounds, 0.41% hits;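 active means cell count reduction more than 3 SD above the screen-wide mean, cut at about 70% in these data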;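 further: normalized per plate to untreated control cells as the no-loss baseline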
Phagocytosis inh: inhibitors of macrophage phagocytosis, primary screen, imaging, J774A.1 cells, IgG beads. inhibition, % at 5 µM. J774A.1 macrophage IgG-bead phagocytosis. AID 1029, 2008. 110,000 compounds, 0.07% hits;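 active means inhibition above the mean of the plate negative controls plus 5 SD, cut at about 13% in these data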;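 further: phagocytic index as fraction of beads internalized from green versus red external bead signal; plate controls were DMSO negative control for no effect and cytochalasin-D positive control for full effect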
NFkB transloc inh: inhibitors of IL-1B driven NFkB p65 nuclear import, primary screen, imaging, HUVEC, IL-1B stimulus, high-content imaging; 94,000 compounds, 0.43% hits; AID 796, 2007; HUVEC IL-1B NFkB p65 nuclear translocation imaging; inhibition, % at 2 µM;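 active means inhibition above about 30% together with a positive call from visual inspection of the well image, limit read from the data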;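 further: nuclear over cytoplasmic p65 intensity ratio measured by imaging; 0% = IL-1B stimulated DMSO wells and 100% = unstimulated DMSO wells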
HUVEC tox TNFa: cytotoxicity in TNFa-stimulated HUVEC, primary screen, cytotoxicity control for VCAM1 expression modulator project, imaging, Hoechst nuclei count | HUVEC TNFalpha-stimulated, Hoechst cell count | cell count reduction, % at 2 µM | 93,000 compounds, 0.17% hits;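 active means cell count reduction exceeding the screen mean by over 5 SD, scaled to untreated wells per plate, cut at about 78% in these data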;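 further: cells counted after 24 h of TNF alpha exposure following the 1 h pretreatment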
The depositor's hits bear a star; nt = no result shown. A selection: hits, their analogues and other compounds. The true share with any hit is near 1.2%.

SMILES | IL1B NFkB pot | VCAM1 TNFa inh | HUVEC tox IL1B | Phagocytosis inh | NFkB transloc inh | HUVEC tox TNFa
CC(C)(C)NS(=O)(=O)c1cc(C(=O)Nc2sccc2C#N)ccc1Cl | nt | nt | nt | -3.6 | nt | nt
CCc1nnc(NC(=O)CCC(=O)N2CCN(C3CCCCC3)CC2)s1 | 4.9 | 14.7 | 7.6 | -0.6 | -4.9 | -5.7
Cc1ccc(C(=O)Nc2ccc(O)cc2C(=O)O)cc1C | 119.0* | -3.0 | 8.2 | -0.8 | -119.0 | 4.3
CCOc1cc(N2CCOCC2)c(OCC)cc1NC(=O)Cc1cccc2ccccc12 | 62.8* | 7.0 | 19.7 | 2.4 | -62.8 | -12.0
O=C(NC1(C(F)(F)F)C(=O)Nc2c1c(=O)[nH]c(=O)n2Cc1ccccc1)c1ccc(Cl)cc1 (stereo not drawn) | -31.9 | -2.7 | -14.3 | -0.7 | 31.9* | -32.2
COc1cccc(C(=O)CSc2nnc(-c3cc(OC)c(OC)c(OC)c3)o2)c1 | 12.2 | -9.9 | 23.7 | 0.2 | -12.2 | 2.4
Cc1ccc(Cn2ccc(NC(=O)c3nn(C)cc3[N+](=O)[O-])n2)cc1 | nt | nt | nt | -4.8 | nt | nt
Cc1ccc(C2CC2C(=O)NNC(=S)Nc2cccc(C)c2)cc1 (stereo not drawn) | 8.7 | -4.8 | 9.8 | nt | -8.7 | -27.1
CCc1ccc(N(C(=O)Cn2nnc(-c3ccccc3)n2)C(C(=O)NC2CCCCC2)c2ccccn2)cc1 (stereo not drawn) | nt | nt | nt | 3.2 | nt | nt
CN1/C(=C\C(=O)c2ccccc2Cl)c2ccccc2CC1(C)C | nt | nt | nt | -6.7 | nt | nt
COC(=O)c1ccc(-c2nc3ccccc3[nH]2)cc1 | nt | nt | nt | -1.6 | nt | nt
C=CCOc1ccc(/C(O)=C2\C(=O)C(=O)N(CCOC)C2c2cccnc2)cc1 (stereo not drawn) | 13.6 | 37.0 | -11.0 | -1.3 | -13.6 | -27.1
O=C(Nc1nc2cc(Cl)ccc2s1)C1CCCN(S(=O)(=O)c2cccc3cccnc23)C1 (stereo not drawn) | 2.3 | 9.2 | -4.5 | nt | -2.3 | -21.5
O=C(CS(=O)c1ccc(C(F)(F)F)cc1[N+](=O)[O-])Oc1ccc(Cl)cc1 (stereo not drawn) | -6.8 | 72.5* | 14.6 | -0.6 | 6.8 | 13.4
CCC1=NN(C(=O)Cc2ccc(OC)c(OC)c2)C(O)(C(F)(F)F)C1 (stereo not drawn) | nt | nt | nt | -2.7 | nt | nt
C=CCNCc1cccn1-c1sc2c(c1C#N)CCCC2 | -30.6 | 12.6 | 8.3 | -2.1 | 30.6* | 53.8
CC1(C)CN(c2ccccc2)N(Cc2ccc(F)cc2)C1=O | -0.7 | 15.1 | -0.4 | nt | 0.7 | -4.8
CCCCCCCCC(=O)NC(NC(=S)N1CCOCC1)C(Cl)(Cl)Cl (stereo not drawn) | 41.0* | 4.2 | -36.6 | nt | -41.0 | 2.9
CCCCNc1c(N)n(CCCC)c(=O)[nH]c1=O | nt | nt | nt | -10.4 | nt | nt
COc1ccc(/C=N/NC(=O)c2cccc(OC(F)(F)C(F)F)c2)cc1O | nt | nt | nt | -3.5 | nt | nt
CCC(C)/C(C)=N/NC(=O)c1ccc(COc2ccc(Cl)c(C)c2)cc1 (stereo not drawn) | nt | nt | nt | -5.4 | nt | nt
CC1=CC2=NC(=O)CC(C)(C(=O)N(CC(=O)NC(C)(C)C)Cc3cccs3)N2C=C1 (stereo not drawn) | 16.2 | 4.8 | -47.1 | nt | -16.2 | 13.6
Cc1nc(S(=O)(=O)N(C)Cc2ccccc2)c(C#N)c(C)c1Cl | -31.1 | 78.2* | -7.5 | nt | 31.1* | 92.0*
S=c1[nH]nc(-c2cc(-c3ccco3)[nH]n2)n1-c1ccccc1 | -34.8 | -0.2 | -4.0 | nt | 34.8* | -0.8
COC(=O)c1cc(NCc2ccc3c(c2)OCO3)ccc1N1CCOCC1 | -5.9 | 16.5 | 8.0 | -3.0 | 5.9 | -12.1
SMILES | IL1B NFkB pot | VCAM1 TNFa inh | HUVEC tox IL1B | Phagocytosis inh | NFkB transloc inh | HUVEC tox TNFa
COc1cc2c(cc1OC)C(c1cc3cc(OC)c(OC)cc3[nH]c1=O)N(C(=O)C1CC1)CC2 (stereo not drawn) | 44.9* | -1.4 | -8.3 | -0.3 | -44.9 | -10.8
CCC(C)c1ccc(Nc2ncccc2C#N)cc1 (stereo not drawn) | nt | 22.3 | nt | nt | nt | -8.4
CCOC(=O)c1cc2c(=O)n3ccccc3nc2n(CCOC)c1=NC(=O)c1ccncc1 | 5.8 | 19.5 | 10.2 | 1.3 | -5.8 | -12.4
O=C(O)c1ccc(-c2nc(-c3ccccc3)c(-c3ccccc3)[nH]2)cc1 | nt | nt | nt | 0.1 | nt | nt
Cc1noc(C)c1COc1ccc(C(=O)OCC(=O)Nc2ccc3ccccc3c2)cc1 | 4.0 | -0.9 | 92.4* | 0.3 | -4.0 | 7.0
CCCn1nc([N+](=O)[O-])c(C(C#N)c2nc3ccccc3s2)c(Cl)c1=O (stereo not drawn) | -1.1 | 50.7* | -6.7 | -1.1 | 1.1 | -12.8
O=c1[nH]c2ccc(Cl)cc2c(-c2ccccc2)c1N1CCOCC1 | nt | nt | nt | 0.7 | nt | nt
CC(C(=O)Nc1ncn[nH]1)N1C(=O)c2ccccc2C1=O (stereo not drawn) | 22.7 | 3.3 | 82.9* | nt | -22.7 | -18.5
CCn1c(SCC(=O)N(C(C)C)C(C)C)nnc1-c1cc2ccccc2cc1O | 60.0* | 26.4 | 6.4 | -1.9 | -60.0 | 10.9
CCC(Sc1ccc2nnc(-c3ccc(F)cc3)n2n1)C(=O)OC (stereo not drawn) | -3.2 | 5.8 | 82.2* | -1.1 | 3.2 | -12.4
CCOC(=O)C1CCN(C(=O)c2cccc(Cl)c2)CC1 | 28.9 | 6.3 | -17.7 | -0.1 | -28.9 | -7.6
COC(=O)C1=C(C)N(c2ccc(Cl)c(Cl)c2)C(=O)C1 | 55.4* | -17.0 | -13.2 | nt | -55.4 | -10.8
O=C(Nc1ccc(F)cc1F)c1ccc(COc2c(F)c(F)cc(F)c2F)o1 | 43.4* | -1.3 | 88.7* | -1.1 | -43.4 | -9.6
CCN(CCC(=O)Nc1ccc(Br)c(C)c1)Cc1ccccc1 | -50.0 | -2.0 | -4.7 | -0.6 | 50.0* | -11.6
Cc1cc2nnc(SCC(=O)Nc3cccc(S(=O)(=O)N4CCOCC4)c3)n2c2ccccc12 | nt | nt | nt | -14.2 | nt | nt
CC1CC(C)(C)CC2(C1)NC(=O)N(CC(=O)NCC(c1ccco1)N1CCCCC1)C2=O (stereo not drawn) | -34.9 | -16.5 | 7.7 | 0.9 | 34.9* | -4.6
CNC(=O)CCCc1nc(-c2ccccc2Cl)no1 | 65.2* | -1.7 | 4.4 | -0.4 | -65.2 | -48.9
CC(C)NC(=O)c1onc(CSc2cccc(F)c2)c1C(=O)O | 11.7 | 0.9 | 22.7 | nt | -11.7 | 0.0
CCc1cc2cc(C)cc(C)c2nc1SCC(=O)N1CCCC1 | 32.7 | -5.3 | 94.8* | nt | -32.7 | -11.9
CCOC(=O)c1c(NC(=O)COC)sc(C)c1C | 49.3* | 11.6 | -25.1 | nt | -49.3 | 6.9
COc1ccc(OC)c(C2C3=C(CCCC3=O)Nc3c2c(=O)n(C)c(=O)n3C)c1 (stereo not drawn) | 22.1 | 20.3 | 86.5* | 0.6 | -22.1 | -38.9
